Source: PubChem BioAssay (Tox21)
Inconclusive results are not listed. Active and inactive are the calls of the source. Unless noted, the call rests on the fitted dose curve; in most records, active means well fitted curve in the direction sought with a large enough effect in the repeat runs; inconclusive means weak or mixed curves; inactive means no such curve, though single readings can be large; an effect the other way counts as inactive or inconclusive.

Columns and labels:
[1] = qHTS assay to identify small molecule agonists of the vitamin D receptor (VDR) signaling pathway - cell viability counter screen (AID 743224); further: series mostly up to about 63 µM; on the % scale 0 is the no-effect control and ±100 the full control effect; nearly all actives have a fitted effect of over 50% in size
In short: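 Viability is measured in the same wells as the VDR-bla reporter assay: after 16 h compound treatment and 2 h substrate loading, CellTiter-Glo is added and luminescence read 30 min later.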

[2] = qHTS assay to identify small molecule antagonists of the vitamin D receptor (VDR) signaling pathway - cell viability counter screen (AID 743225); further: on the % scale 0 is the no-effect control and ±100 the full control effect; nearly all actives have a fitted effect of over 50% in size
In short: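 HEK293T VDR-bla; cpd + 1a,25-(OH)2D3 3 nM final, 16 h 37C/5% CO2; B/G FRET substrate 2 h RT; then CellTiter-Glo 30 min RT, luminescence.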

[3] = qHTS assay to identify small molecule agonists of the NFkB signaling pathway (AID 1159509; active means well fitted curve in the direction sought with a large enough effect in the signal ratio in the repeat runs, not every such curve was filed as active; the % refers to the signal ratio; further: series mostly up to about 61 µM; on the % scale 0 is the no-effect control and ±100 the full control effect)
In short: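 NFkB-bla ME-180 cells with a beta-lactamase reporter under an NF-kB response element were plated overnight, treated with compounds in DMSO for 5 hr at 37 C, then loaded with FRET substrate for 1.5 hr at room temperature.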

[4] = qHTS assay to identify small molecule agonists of the NFkB signaling pathway - cell viability counter screen (AID 1159515; calls by dose curve; further: series mostly up to about 61 µM; on the % scale 0 is the no-effect control and ±100 the full control effect; nearly all actives have a fitted effect of over 55% in size)
In short: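 Multiplexed viability readout: after the 5 hr compound exposure and 1.5 hr FRET substrate step, CellTiter-Glo reagent went into the same NFkB-bla ME-180 wells; ATP luminescence was measured after 30 min at room temperature.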

[5] = qHTS assay to identify small molecule agonists of the endoplasmic reticulum stress response signaling pathway (AID 1159516; active means well fitted activation curve with a large enough effect in the signal ratio in the repeat runs, not every such curve was filed as active; the % refers to the signal ratio; further: on the % scale 0 is the no-effect control and ±100 the full control effect)
In short: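 Tox21 10K library screened in quantitative HTS format on ESRE-bla HeLa cells, a beta-lactamase reporter under ER stress response element control; 5 hr treatment, FRET read.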

[6] = qHTS assay to identify small molecule agonists of the endoplasmic reticulum stress response signaling pathway - cell viability counter screen (AID 1159517; calls by dose curve; further: series mostly up to about 61 µM; on the % scale 0 is the no-effect control and ±100 the full control effect; nearly all actives have a fitted effect of over 50% in size)
In short: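 Luminescence readout: CellTiter-Glo, 30 min RT, same wells as the ESRE-bla reporter read. HeLa ESRE-bla, 1,500 cells/well, o/n 37 C; cpd 5 hr 37 C/5% CO2.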

[7] = qHTS assay to identify small molecule antagonists of the retinoid-related orphan receptor gamma (ROR-gamma) signaling pathway - cell viability counter screen (AID 1159520); further: on the % scale 0 is the no-effect control and ±100 the full control effect; nearly all actives have a fitted effect of over 50% in size
In short: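 Tet-on ROR gamma CHO cells (1,000/well) were plated 4 hr, given compounds in DMSO for 2 hr at 37 C, then induced with 1 uM final doxycycline for 16 hr. Viability was read as ATP by CellTiter-Glo luminescence after 30 min.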

[8] = molecular target: Nuclear receptor ROR-gamma (Homo sapiens) (UniProt P51449); assay: qHTS assay to identify small molecule antagonists of the retinoid-related orphan receptor gamma (ROR-gamma) signaling pathway (AID 1159521)
In short: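 Cells were plated, rested 4 h at 37 C, exposed to compounds for 2 h, then given 1 uM final doxycycline hyclate to induce RORγ expression. After 16 h, ONE-Glo luminescence from the ROR response element reporter was measured.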

[9] = qHTS assay to identify small molecule agonists of the AP-1 signaling pathway - cell viability counter screen (AID 1159525; calls by dose curve; further: nearly all actives have a fitted effect of over 55% in size)
In short: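 ME-180 AP-1-bla, 2500 cells/well, Opti-MEM + 0.5% dialyzed FBS; overnight 37 °C; cpd 15-pt titration, 5 h 37 °C; CellTiter-Glo 30 min RT; luminescence read; normalised to TOAB and DMSO controls.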

[10] = qHTS assay to identify small molecule agonists of the AP-1 signaling pathway (AID 1159526; calls by dose curve; further: on the % scale 0 is the no-effect control and ±100 the full control effect)
[11] = qHTS assay to identify small molecule agonists of the RXR signaling pathway - cell viability counter screen (AID 1159529)
In short: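 Steps: seed RXR-alpha-UAS-bla HEK 293T cells in assay medium containing 2% charcoal-stripped FBS; incubate 5 hr; add compounds in DMSO; incubate 16 hr at 37 C; after the bla read, add CellTiter-Glo and read luminescence at 30 min.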

[12] = qHTS assay to identify small molecule antagonists of the retinoid acid receptor (RAR) signaling pathway - cell viability counter screen (AID 1159551); further: on the % scale 0 is the no-effect control and ±100 the full control effect; nearly all actives have a fitted effect of over 35% in size
In short: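 Cytotoxicity counter screen in C3RL4 cells: 6 h compound exposure with 1 uM retinol (final), viability from cellular ATP by luminescence.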

[13] = qHTS assay to identify small molecule antagonists of the retinoic acid receptor (RAR) signaling pathway (AID 1159552)
In short: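 Retinol at 1 uM final stimulated RARE-luciferase expression in C3RL4 cells exposed to test compounds for 6 hr at 37 C. Reduced luminescence, read 30 min after detection reagent, indicated pathway antagonism.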

[14] = qHTS assay to identify small molecule agonists of the retinoic acid receptor (RAR) signaling pathway (AID 1159553); further: potency means the concentration at half of the fitted maximal effect; on activation: on the % scale 0 is the no-effect control and ±100 the full control effect
In short: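 Agonist activity was scored in C3RL4 cells bearing a retinoic acid response element luciferase construct. Cells were treated with compounds for 6 hr at 37 C, and luciferase signal was measured as luminescence.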

CC(CCl)OC(C)CCl (stereo unspecified)
inactive: outcome [1] | outcome [2] | outcome [3] | outcome [4] | outcome [5] | outcome [6] | Potency [7] | Potency [8] | outcome [9] | Potency [10] | Potency [11] | outcome [12] | outcome [13] | Potency [14]

CC(C)(O)C(=O)O
inactive: outcome [1] | outcome [3] | outcome [4] | outcome [5] | outcome [6] | Potency [7] | Potency [8] | outcome [9] | Potency [10] | Potency [11] | outcome [12] | outcome [13]

O=C1OC(=O)C2CC=CCC12 (stereo unspecified)
inactive: outcome [1] | outcome [3] | outcome [4] | outcome [5] | outcome [6] | Potency [7] | Potency [8] | outcome [9] | Potency [10] | Potency [11] | outcome [12] | outcome [13] | Potency [14]

CC1(C)CC(O)CC(C)(C)N1[O]
inactive: outcome [1] | outcome [2] | outcome [3] | outcome [4] | outcome [5] | outcome [6] | Potency [7] | Potency [8] | outcome [9] | Potency [10] | Potency [11] | outcome [12] | outcome [13] | Potency [14]

CCC(C)CCCC(C)(C)O (stereo unspecified)
inactive: outcome [1] | outcome [2] | outcome [3] | outcome [4] | outcome [5] | outcome [6] | Potency [7] | Potency [8] | outcome [9] | Potency [10] | Potency [11] | outcome [12] | outcome [13]

C=CCCC
inactive: outcome [1] | outcome [2] | outcome [3] | outcome [4] | outcome [5] | outcome [6] | Potency [7] | Potency [8] | outcome [9] | Potency [10] | Potency [11] | outcome [12] | outcome [13] | Potency [14]

CCCCCCCCCCCCSCCOCCO
inactive: outcome [1] | outcome [2] | outcome [3] | outcome [4] | outcome [5] | outcome [6] | Potency [7] | Potency [8] | outcome [9] | Potency [10] | Potency [11] | outcome [12] | outcome [13] | Potency [14]

Nc1ccc(C(=O)Oc2ccccc2)c(O)c1
active: Potency [14] 3.35 µM
inactive: outcome [3] | outcome [4] | outcome [5] | outcome [6] | Potency [7] | Potency [8] | outcome [9] | Potency [10] | Potency [11] | outcome [12] | outcome [13]

CC(C)NC(=O)c1ccccc1N
inactive: outcome [1] | outcome [2] | outcome [3] | outcome [4] | outcome [5] | outcome [6] | Potency [7] | Potency [8] | outcome [9] | Potency [10] | Potency [11] | outcome [12] | outcome [13] | Potency [14]

Cc1ccccc1CCO
inactive: outcome [1] | outcome [2] | outcome [3] | outcome [4] | outcome [5] | outcome [6] | Potency [7] | Potency [8] | outcome [9] | Potency [10] | Potency [11] | outcome [12] | outcome [13] | Potency [14]

CC(C(=O)O)c1ccc2c(c1)Cc1cccnc1O2 (stereo unspecified)
inactive: outcome [1] | outcome [3] | outcome [4] | outcome [5] | outcome [6] | Potency [7] | Potency [8] | outcome [9] | Potency [10] | Potency [11] | outcome [12] | outcome [13]

O=C(O)CCc1nc2ccccc2[nH]1
inactive: outcome [1] | outcome [3] | outcome [4] | outcome [5] | outcome [6] | Potency [7] | Potency [8] | outcome [9] | Potency [10] | Potency [11] | outcome [12] | outcome [13] | Potency [14]

CCN(CC)CC(=O)OCC(=O)[C@@]1(O)CC[C@H]2[C@@H]3CCC4=CC(=O)CC[C@]4(C)[C@H]3[C@@H](O)C[C@@]21C
inactive: outcome [2] | outcome [3] | outcome [4] | outcome [5] | outcome [6] | Potency [7] | Potency [8] | outcome [9] | Potency [10] | Potency [11] | outcome [12] | outcome [13] | Potency [14]

CC(C)C/C=C(\C=O)c1ccccc1
inactive: outcome [1] | outcome [3] | outcome [4] | outcome [5] | outcome [6] | Potency [7] | Potency [8] | outcome [9] | Potency [10] | Potency [11] | outcome [12] | outcome [13] | Potency [14]

CCOC(C)OCC
inactive: outcome [1] | outcome [2] | outcome [3] | outcome [4] | outcome [5] | outcome [6] | Potency [7] | Potency [8] | outcome [9] | Potency [10] | Potency [11] | outcome [12] | outcome [13] | Potency [14]

COC(=O)/C=C/C(C)=C\C=C\C(C)=C\C=C\C=C(C)\C=C\C=C(C)\C=C\C(=O)O
active: Potency [14] 61.1 µM
inactive: outcome [2] | outcome [3] | outcome [4] | outcome [5] | outcome [6] | Potency [7] | Potency [8] | outcome [9] | Potency [10] | Potency [11] | outcome [12] | outcome [13]

Cc1c(Cl)cccc1Nc1ccccc1C(=O)O
inactive: outcome [1] | outcome [2] | outcome [3] | outcome [4] | outcome [5] | outcome [6] | Potency [7] | Potency [8] | outcome [9] | Potency [10] | Potency [11] | outcome [12] | outcome [13] | Potency [14]

Clc1nc2ccccc2nc1Cl
inactive: outcome [3] | outcome [4] | outcome [5] | outcome [6] | Potency [7] | Potency [8] | outcome [9] | Potency [10] | Potency [11]

CCCCCCCCCCCCCCCCCCCl
inactive: activity change, negative = cytotoxicity [1] 6.04% [at 5.95 µM] | activation [3] -0.691% [at 6.95 µM] | activity, negative = cytotoxic [4] -1.14% [at 6.95 µM] | activation [5] -3.96% [at 6.95 µM] | activity change, negative = cytotoxicity [6] 2.96% [at 6.95 µM] | activity, negative = cytotoxicity [7] -1.61% [at 8.39 µM] | activity change, negative = inhibition [8] 0.775% [at 8.39 µM] | viability change, negative = cytotoxic [9] 1.66% [at 6.97 µM] | activation [10] -4.53% [at 6.97 µM] | activity change, negative = cytotoxicity [11] 3.39% [at 6.97 µM] | activity change, negative = cytotoxicity [12] -1.45% [at 8.39 µM] | activity, negative = inhibition [13] -19.9% [at 8.39 µM] | activation [14] -0.984% [at 8.36 µM]

Cc1cc(C)n(CO)n1
inactive: outcome [2] | outcome [3] | outcome [4] | outcome [5] | outcome [6] | Potency [7] | Potency [8] | outcome [9] | Potency [10] | Potency [11] | outcome [12] | outcome [13] | Potency [14]
